Experimental data: PubChem BioAssay (NCATS)
“And” between values parts separate entries of the source, which are not always exact repeats. Equal entries are not always repeated. Inconclusive results are not listed. Entries that show only a call come without a potency. The source holds several records for some structures; these can differ, active in one and inactive in another. The source made the active and inactive calls. Unless noted, the call rests on the fitted dose curve; in most records, active means well fitted curve in the direction sought with a large enough effect; inconclusive means small, poorly fitted or top-dose-only effect, or another doubt; inactive means no such curve, though single readings can be large; an effect the other way counts as inactive or inconclusive. Where a SMILES comes first, the peptide text is derived from it. Bridges are numbered along the chain shown (N, C = ends). [ ]: non-standard residue; d: D form. The star is where a group is joined. X1 = CCC(C)C(N)C1=NC(C(=O)*)CS1; dOrn = NCCC[C@@H](N)C(=O)O

Tests used:
[1] = biological target: Cytochrome P450 2D6 (Homo sapiens) (UniProt P10635); assay: Cytochrome P450 family 2 subfamily D member 6 (CYP2D6) small molecule antagonists: luciferase biochemical (cell-free) qHTS assay (AID 1645840; active means well fitted curve in the direction sought with a large enough effect in the repeat runs; an effect the other way counts as inactive or inconclusive; further: nearly all actives have a fitted effect of over 55% in size)
Chain of Cytochrome P450 2D6 (Homo sapiens) (P10635 whole entry, looked up): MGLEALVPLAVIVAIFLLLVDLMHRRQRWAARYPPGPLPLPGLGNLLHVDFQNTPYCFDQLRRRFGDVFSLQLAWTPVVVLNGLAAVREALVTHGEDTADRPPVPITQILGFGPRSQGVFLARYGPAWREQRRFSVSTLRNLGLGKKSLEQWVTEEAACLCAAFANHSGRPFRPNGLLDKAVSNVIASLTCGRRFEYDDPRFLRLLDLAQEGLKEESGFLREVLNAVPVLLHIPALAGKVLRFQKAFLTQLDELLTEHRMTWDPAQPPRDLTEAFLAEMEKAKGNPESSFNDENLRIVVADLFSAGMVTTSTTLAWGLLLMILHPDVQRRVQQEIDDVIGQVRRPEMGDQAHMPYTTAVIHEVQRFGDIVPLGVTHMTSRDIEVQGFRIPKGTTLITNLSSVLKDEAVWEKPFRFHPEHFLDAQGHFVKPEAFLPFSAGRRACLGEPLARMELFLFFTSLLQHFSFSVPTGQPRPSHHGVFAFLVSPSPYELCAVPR
Procedure, shortened: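 P450-Glo CYP2D6 system: proluciferin substrate converted by enzyme to luciferin, read by luminescence proportional to activity. Enzyme-substrate mix with compound 10 min at room temperature, then NADPH regeneration 1 h before detection reagent.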

[2] = biological target: Cytochrome P450 2C9 (Homo sapiens) (UniProt P11712); assay: Cytochrome P450 family 2 subfamily C member 9 (CYP2C9) small molecule antagonists: luciferase biochemical (cell-free) qHTS assay (AID 1645842; active means well fitted curve in the direction sought with a large enough effect in the repeat runs; an effect the other way counts as inactive or inconclusive; further: nearly all actives have a fitted effect of over 55% in size)
Chain of Cytochrome P450 2C9 (Homo sapiens) (P11712 whole entry, looked up): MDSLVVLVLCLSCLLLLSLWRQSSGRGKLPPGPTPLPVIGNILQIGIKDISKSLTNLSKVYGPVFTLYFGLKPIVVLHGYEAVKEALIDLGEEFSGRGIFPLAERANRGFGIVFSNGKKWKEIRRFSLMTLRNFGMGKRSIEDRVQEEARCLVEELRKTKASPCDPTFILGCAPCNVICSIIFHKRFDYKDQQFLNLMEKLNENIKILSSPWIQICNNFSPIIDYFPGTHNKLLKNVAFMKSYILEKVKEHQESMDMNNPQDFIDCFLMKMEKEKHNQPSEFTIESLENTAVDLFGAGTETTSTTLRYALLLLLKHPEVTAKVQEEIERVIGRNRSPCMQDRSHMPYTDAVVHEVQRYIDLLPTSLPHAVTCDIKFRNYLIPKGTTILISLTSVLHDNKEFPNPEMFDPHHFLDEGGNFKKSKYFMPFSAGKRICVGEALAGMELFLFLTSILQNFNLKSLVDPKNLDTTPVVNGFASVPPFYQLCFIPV
Procedure, shortened: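 P450-Glo CYP2C9 system: proluciferin substrate with enzyme in mix containing 0.4% BSA, 10 min at room temperature, then NADPH regeneration solution added and incubated 1 h at 37C. Detection reagent stopped reaction; luminescence read after 20 min as RLU.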

[3] = Primary qHTS for inhibitors of nuclear receptor binding SET domain protein 2 (NSD2) in an isogenic RCH-ACV NSD2 p.E1099K mutant (9B) (AID 1645876); further: nearly all actives have a fitted effect of over 70% in size
[4] = Primary qHTS for inhibitors of nuclear receptor binding SET domain protein 2 (NSD2) in an RCH-ACV wild type WT cells (2C) (AID 1645877); further: nearly all actives have a fitted effect of over 70% in size
[5] = biological target: N-terminal Xaa-Pro-Lys N-methyltransferase 1 (Homo sapiens) (UniProt Q9BV86); assay: Confirmatory qHTS for Inhibitors of N-terminal methyltransferase 1 (NTMT1): MTaseGlo Assay (AID 1645874); further: nearly all actives have a fitted effect of over 65% in size
Chain of N-terminal Xaa-Pro-Lys N-methyltransferase 1 (Homo sapiens) (Q9BV86 whole entry, looked up): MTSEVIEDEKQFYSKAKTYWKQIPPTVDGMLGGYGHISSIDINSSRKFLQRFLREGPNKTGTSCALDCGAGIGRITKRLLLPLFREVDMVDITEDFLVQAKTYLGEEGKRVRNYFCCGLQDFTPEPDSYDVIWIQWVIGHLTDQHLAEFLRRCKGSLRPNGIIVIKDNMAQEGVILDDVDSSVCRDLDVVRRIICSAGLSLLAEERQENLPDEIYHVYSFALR
Procedure, shortened: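 MTase-Glo luminescence measured SAH formed by 125 nM NTMT1 from 100 uM SAM and 1 uM SPKRIA peptide over 30 min at room temperature, following 15 min compound preincubation. Percent inhibition against no-enzyme and DMSO controls gave 4-parameter Hill fits.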
Potency means the concentration at half of the fitted maximal effect.

Compound	Potency [1]	Potency [2]	Potency [3]	Potency [4]	Potency [5]
O=c1c2cccnc2n(-c2cccc([N+](=O)[O-])c2)c(=O)n1Cc1ccncc1	1.51 µM (active)	0.268 µM (active)	inactive	inactive	–
CCOC(=O)N1CCC(NCCNC(=O)c2ccccc2C)CC1	10.7 µM (active)	inactive	inactive	inactive	–
O=C(NCC(=O)N1CC[C@H](NC2CCC(O)(c3ccc(-c4ncccn4)cn3)CC2)C1)c1cccc(C(F)(F)F)c1 (some centres not stated)	inactive	inactive	inactive	inactive	–
O=C1NC(=Nc2ccccc2F)S/C1=C\c1ccc(C(=O)O)cc1	inactive	10.7 µM (active)	inactive	inactive	–
COc1cccc(-c2ccc([C@@H](Oc3cc(-c4ccc(C[C@H](N)C(=O)O)cc4)nc(N)n3)C(F)(F)F)cc2)c1	inactive	6.74 µM (active)	inactive	inactive	–
O=C(c1ccc(C#Cc2cccc(F)c2)cn1)N1CC2CC2C1 (configuration not stated)	16.9 µM (active)	23.9 µM (active)	inactive	inactive	–
CN(C)C/C=C/C(=O)Nc1ccc(C(=O)Nc2cccc(Nc3ncc(Cl)c(-c4c[nH]c5ccccc45)n3)c2)cc1	inactive	7.56 µM (active)	18.3 nM (active) and 52.5 nM (active)	18.3 nM (active) and 46.8 nM (active)	–
CON(C)C(=O)N1N=C(c2cc(F)ccc2F)S[C@@]1(CCCN)c1ccccc1	19 µM (active)	3.01 µM (active)	9.2 nM (active) and 14.8 nM (active)	6.5 nM (active) and 13.2 nM (active)	–
CNC(=O)O[C@H]1COc2ccc(N3CCN(C4COC4)CC3)cc2[C@@H]1NC(=O)c1ccc(F)cc1	inactive	inactive	inactive	inactive	–
NS(=O)(=O)OC[C@@H]1C[C@@H](n2ccc3c(N[C@H]4CCc5ccccc54)ncnc32)C[C@@H]1O	inactive and 8.49 µM (active)	21.3 µM (active)	325 nM (active) and 409 nM (active) and 525 nM (active)	365 nM (active) and 515 nM (active) and 525 nM (active)	–
Nc1ncnc2c1ncn2[C@H]1CCCO1	inactive	inactive	inactive	inactive	–
COc1cc(NC(=O)c2ccccn2)ccc1Cl	23.9 µM (active)	23.9 µM (active)	inactive	inactive	–
CCC(CC)n1ccc2c(C(=O)NCc3c(C)cc(C)[nH]c3=O)cc(C#N)cc21	inactive	4.77 µM (active)	inactive	inactive	–
CC1(C)CC(=O)N(CCCCN2CCN(c3ncccn3)CC2)C(=O)C1	inactive	inactive	inactive	inactive	–
CCC(=O)NS(=O)(=O)c1ccc(-c2c(-c3ccccc3)noc2C)cc1	inactive	6.74 µM (active)	inactive	inactive	–
CC(C)Nc1cc(-c2c[nH]c(C(=O)N[C@H](CO)c3cccc(Cl)c3)c2)c(Cl)cn1	19 µM (active)	4.77 µM (active)	20.5 µM (active) and 2.95 µM (active)	8.17 µM (active) and 2.95 µM (active)	–
CN1CCC(c2c[nH]c3ccc(NC(=O)c4ccc(F)cc4)cc23)CC1	16.9 µM (active)	inactive	inactive	inactive	–
CC1(C)CCC(C)(C)c2cc([C@@H](O)C(=O)Nc3ccc(C(=O)O)cc3F)ccc21	inactive	13.5 µM (active)	inactive	inactive	–
COc1cc(N2CCC(N(C)C)CC2)ccc1Nc1ncc(Cl)c(Nc2ccccc2P(C)(C)=O)n1	inactive	–	2.3 µM (active) and 2.63 µM (active)	3.25 µM (active) and 3.32 µM (active)	–

Compound	Potency [1]	Potency [2]	Potency [3]	Potency [4]	Potency [5]
Cc1cn2c(N)c(Cl)cc(C(=O)NCC3CCN(CC(C)C)CC3)c2n1	4.77 µM (active)	–	inactive	–	–
Cc1cc(C)cc(NC(=O)Cc2ccc(OC(C)(C)C(=O)O)cc2)c1	inactive	inactive	inactive	inactive	–
CCc1cc2c(=O)c(-c3nc4ccccc4s3)coc2c(CN2CCCCC2)c1O	inactive	0.12 µM (active)	inactive	inactive	–
O=c1ccn([C@@H]2O[C@H](CO)[C@@H](O)[C@H]2O)c(=O)[nH]1	inactive	inactive	inactive	inactive	–
COC(=O)[C@H](CC1C=NC=N1)NCC12CC3CC(CC(C3)C1)C2 (some centres not stated)	inactive	inactive	inactive	inactive	–
C[C@]12C=CC(=O)C=C1CC[C@@H]1[C@@H]2[C@@H](O)C[C@@]2(C)[C@H]1CC[C@]2(O)C(=O)COC(=O)CCC(=O)O	inactive	inactive	–	258 nM (active)	–
NC(Cc1c[nH]c2ccccc12)C(=O)NC(CCC(=O)O)C(=O)O (configuration not stated)	inactive	inactive	inactive	inactive	–
Cc1ccc2c(c1)C=Cc1cc(C)ccc1C2c1cn(Cc2ccc(C(=O)Nc3nn[nH]n3)o2)c(=O)[nH]c1=S	inactive	–	inactive	inactive	–
Cc1onc(-c2ccccc2)c1C(=O)N[C@@H]1C(=O)N2[C@@H]1SC(C)(C)[C@@H]2C(=O)O	inactive	inactive	inactive	inactive	–
CC(=O)NCCCCn1c2c(c3ccccc31)C(=O)NCC2	inactive	inactive	inactive	inactive	–
CNC(=O)c1ccc2cc([C@@]3(O)CCn4cncc43)ccc2c1	12 µM (active)	–	inactive	inactive	–
O=C(O)c1n[nH]c2c1C[C@H]1C[C@@H]21	inactive	inactive	inactive	inactive	–
CO[C@@H](Cc1ccc(OCCc2nc(-c3ccccc3)oc2C)c2ccsc12)C(=O)O	inactive	26.8 µM (active)	inactive	inactive	–
CNC(=O)COC(=O)NCCC1CCN(c2cccc(C)n2)CC1	inactive	inactive	inactive	inactive	–
NCc1c[nH]c(=S)n1C1CCc2c(F)cc(F)cc2C1 (configuration not stated)	3.79 µM (active)	–	inactive	inactive	–
COc1ccc(C[C@H](N)C(=O)N[C@H]2[C@@H](O)[C@H](n3cnc4c(N(C)C)ncnc43)O[C@@H]2CO)cc1	inactive	–	409 nM (active)	258 nM (active)	–
CCCCNC(=O)[C@@H]1Cc2ccccc2N1C(=O)[C@@H](N)CC	inactive	inactive	inactive	inactive	–
O=C(O)[C@H]1CCCC[C@H]1C(=O)N1CCc2ccccc2[C@H]1CN1C(=O)c2ccccc2C1=O	inactive	–	–	inactive	–
Cc1c(-c2ccnn2C)cc(C(=O)NCc2ccc(S(C)(=O)=O)cn2)c(=O)n1-c1cccc(C(F)(F)F)c1	inactive	–	inactive	inactive	–

Compound	Potency [1]	Potency [2]	Potency [3]	Potency [4]	Potency [5]
CN1Cc2c(N)cccc2C(c2ccccc2)C1 (configuration not stated)	7.76 µM (active)	inactive	inactive	inactive	–
Cc1nc2c(-c3cnc(N)nc3)nc(N3CCOCC3)nc2n1C(C)C	inactive	12 µM (active)	72.8 nM (active) and 132 nM (active)	72.8 nM (active) and 132 nM (active)	–
COCC(=O)N1CCc2cc(-c3csc(NC(=O)c4cc(OC)cc(OC)c4)n3)ccc21	inactive	–	inactive	inactive	–
C[C@H](CCC(=O)O)[C@H]1CC[C@H]2[C@@H]3[C@H](O)C[C@@H]4C[C@H](O)CC[C@]4(C)[C@H]3CC[C@]12C	inactive	–	inactive	inactive	–
CCS(=O)(=O)N1CCC([C@@H](C)n2c(C)c(C(=O)NCc3c(OC)cc(C)[nH]c3=O)c3ccccc32)CC1	inactive	–	inactive	inactive	–
O=S(=O)(NC1CCNCC1)c1cc(S(=O)(=O)c2ccccc2)ccc1C(F)(F)F	inactive	inactive	inactive	inactive	–
CCOC(=O)Nc1nc2ccccc2[nH]1	3.79 µM (active)	–	inactive	–	–
Cc1cc(N2CCCCC2)nc2ccccc12	10.7 µM (active)	inactive	inactive	inactive	–
C=Cc1cc(O)cc2nc(-c3ccc(O)c(F)c3)oc12	21.3 µM (active)	–	–	–	44.7 µM (active)
CCC(C)C(N)C1=NC(C(=O)N[C@@H](CC(C)C)C(=O)N[C@H](CCC(=O)O)C(=O)N[C@H](C(=O)N[C@H]2CCCCNC(=O)[C@H](CC(N)=O)NC(=O)[C@@H](CC(=O)O)NC(=O)[C@H](Cc3cnc[nH]3)NC(=O)[C@@H](Cc3ccccc3)NC(=O)[C@H]([C@@H](C)CC)NC(=O)[C@@H](CCCN)NC2=O)[C@@H](C)CC)CS1 (some centres not stated) (X1-L[dE]IK[dOrn]I[dF]H[dD]N; lactam 4-C)	inactive	–	inactive	inactive	2.94 µM (active)
COc1ccc(C)c2sc(NC(=O)c3ccncc3)nc12	6.74 µM (active)	0.849 µM (active)	inactive	inactive	–
CC(C)c1ccc(CC(=O)N2CCC[C@@H](c3cccc(OC(C)(C)C(=O)O)c3)C2)cc1	inactive	–	inactive	inactive	–
Clc1ccc(CN[C@H]2CCN(c3ncc(Br)cn3)C2)c(Cl)c1	0.674 µM (active)	8.49 µM (active)	–	inactive	–
N[C@@H](CC(=O)N1CCn2c(nnc2C(F)(F)F)C1)Cc1[nH]nc2c(F)c(F)ccc12	inactive	inactive	inactive	inactive	–
Nc1nc(CC(=O)Nc2ccc(CCNCC(O)c3ccccc3)cc2)cs1 (configuration not stated)	0.477 µM (active)	–	inactive	inactive	–
COc1ccccc1-n1c(SCC(=O)Nc2nc3ccc(C)cc3s2)nc2c(c1=O)SCC2	inactive	–	inactive	inactive	–
CC(C)N(C[C@H]1O[C@@H](n2cnc3c(N)ncnc32)[C@H](O)[C@@H]1O)C1CC(CCc2nc3ccc(C(C)(C)C)cc3[nH]2)C1 (some centres not stated)	16.9 µM (active)	inactive	inactive	inactive	–
CCOC(=O)[C@H](CCc1ccccc1)CC1(C(=O)N[C@H]2CCc3ccccc3N(CC(=O)O)C2=O)CCCC1	inactive	inactive	inactive	inactive	–
